Results taken from PubChem BioAssay (Tox21).
Inconclusive results are not listed. The source made the active and inactive calls. Unless noted, the call rests on the fitted dose curve; in most records, active means well fitted curve in the direction sought with a large enough effect in the repeat runs; inconclusive means weak or mixed curves; inactive means no such curve, though single readings can be large; an effect the other way counts as inactive or inconclusive.

Tests used:
[1] = qHTS assay to identify small molecule antagonists of the androgen receptor (AR) signaling pathway using the MDA cell line in the presence of 0.5 nM R1881 - cell viability counter screen (AID 1259242); further: nearly all actives have a fitted effect of over 45% in size
Procedure, shortened: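 MDA-kb2 cells (MMTV-luciferase, AR/GR responsive) were treated with compounds plus 0.5 nM R1881 (final) for 16 hr at 37C, 0% CO2. Viability was then read in the same wells as live-cell protease fluorescence (CellTiter-Fluor, 30 min).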

[2] = target: Androgen receptor (Homo sapiens) (UniProt P10275); assay: qHTS assay to identify small molecule antagonists of the androgen receptor (AR) signaling pathway using the MDA cell line in the presence of 0.5 nM R1881 (AID 1259243); further: nearly all actives have a fitted effect of over 50% in size
Androgen receptor (Homo sapiens), sequence (P10275 whole entry, looked up): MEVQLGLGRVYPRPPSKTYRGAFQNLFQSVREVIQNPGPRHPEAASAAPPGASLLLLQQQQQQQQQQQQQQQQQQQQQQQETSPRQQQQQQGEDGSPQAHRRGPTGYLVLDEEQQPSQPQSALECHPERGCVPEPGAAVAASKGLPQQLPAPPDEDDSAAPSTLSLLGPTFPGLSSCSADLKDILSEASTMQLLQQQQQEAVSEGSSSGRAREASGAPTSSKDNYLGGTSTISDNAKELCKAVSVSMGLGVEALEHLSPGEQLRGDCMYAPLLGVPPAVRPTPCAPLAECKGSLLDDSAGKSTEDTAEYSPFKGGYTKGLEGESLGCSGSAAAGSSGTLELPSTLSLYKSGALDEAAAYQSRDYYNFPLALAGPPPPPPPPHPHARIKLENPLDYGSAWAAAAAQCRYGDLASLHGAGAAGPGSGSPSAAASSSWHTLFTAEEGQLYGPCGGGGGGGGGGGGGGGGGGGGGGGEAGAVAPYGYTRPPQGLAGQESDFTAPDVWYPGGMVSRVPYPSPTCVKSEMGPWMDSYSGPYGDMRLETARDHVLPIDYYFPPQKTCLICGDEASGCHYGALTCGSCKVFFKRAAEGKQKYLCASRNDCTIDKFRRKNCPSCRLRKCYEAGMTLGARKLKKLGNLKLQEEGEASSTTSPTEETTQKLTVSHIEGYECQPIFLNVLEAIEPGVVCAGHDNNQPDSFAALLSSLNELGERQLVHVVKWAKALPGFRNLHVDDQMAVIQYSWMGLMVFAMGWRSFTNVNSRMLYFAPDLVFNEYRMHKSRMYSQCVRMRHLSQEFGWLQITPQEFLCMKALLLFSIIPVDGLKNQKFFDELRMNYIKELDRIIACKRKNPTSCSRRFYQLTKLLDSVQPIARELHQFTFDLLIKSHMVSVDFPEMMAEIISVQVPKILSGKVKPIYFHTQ
Procedure, shortened: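 MDA-kb2 cells (MMTV-luciferase, responsive to AR and GR) at 3,000/well, rested 5 h at 37C, 0% CO2, then given compounds plus 0.5 nM R1881 (final) for 16 hr. Luciferase read with ONE-Glo after 30 min at room temperature.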

[3] = target: Estrogen receptor (Homo sapiens) (UniProt P03372); assay: qHTS assay to identify small molecule antagonists of the estrogen receptor alpha (ER-alpha) signaling pathway using the BG1 cell line in the presence of 0.1 nM 17-beta-estradiol (AID 1259244); further: nearly all actives have a fitted effect of over 50% in size
Estrogen receptor (Homo sapiens), sequence (P03372 whole entry, looked up): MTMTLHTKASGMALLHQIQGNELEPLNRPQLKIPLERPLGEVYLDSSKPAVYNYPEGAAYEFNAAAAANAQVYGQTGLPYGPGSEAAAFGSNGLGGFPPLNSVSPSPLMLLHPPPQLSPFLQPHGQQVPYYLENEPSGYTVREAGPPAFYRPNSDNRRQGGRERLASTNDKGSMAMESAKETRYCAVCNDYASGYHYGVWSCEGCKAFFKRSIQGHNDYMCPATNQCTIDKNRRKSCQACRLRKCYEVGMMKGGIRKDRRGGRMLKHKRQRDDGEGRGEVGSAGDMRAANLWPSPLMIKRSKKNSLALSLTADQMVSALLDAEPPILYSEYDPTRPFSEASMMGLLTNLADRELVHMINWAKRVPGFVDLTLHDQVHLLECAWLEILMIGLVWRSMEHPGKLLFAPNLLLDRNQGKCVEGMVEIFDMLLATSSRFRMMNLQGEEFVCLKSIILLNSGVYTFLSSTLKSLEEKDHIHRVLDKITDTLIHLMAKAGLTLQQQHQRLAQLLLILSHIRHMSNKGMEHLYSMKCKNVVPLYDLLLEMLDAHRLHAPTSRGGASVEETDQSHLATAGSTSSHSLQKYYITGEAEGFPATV
Procedure, shortened: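 VM7Luc4E2 cells (endogenous full-length ER-alpha, 4×ERE-luciferase), kept 5 days in phenol red-free, charcoal-stripped FBS medium; 4,000 cells/well. Compounds added with 0.1 nM (final) 17beta-estradiol, 22 hr at 37C; luminescence read with ONE-Glo after 30 min.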

[4] = qHTS assay to identify small molecule HDAC inhibitors (AID 1259364); further: top concentration of the series differs between compounds; nearly all actives have a fitted effect of over 45% in size
Procedure, shortened: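 Wild-type HCT-116 cells, plated overnight at 37 C, exposed to compounds 2 hr at 37 C; luminogenic HDAC-Glo substrate then added 30 min at room temperature. Luminescence reports relative endogenous class I/II HDAC activity.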

[5] = qHTS assay to identify small molecule HDAC inhibitors - cell viability counter screen (AID 1259365); further: series mostly up to about 92 µM; nearly all actives have a fitted effect of over 50% in size
Procedure, shortened: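 After overnight seeding at 1,500 cells per well, wild-type HCT-116 cultures took up compounds in DMSO for 2hr at 37 C. Viable cell content came from luminescence with CellTiter-Glo.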

[6] = qHTS assay to identify small molecule agonists of the sonic hedgehog signaling (Shh) pathway - cell viability counter screen (AID 1259366); further: nearly all actives have a fitted effect of over 50% in size
Procedure, shortened: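 Same-well cytotoxicity read. Gli1-Luc reporter 3T3 cells; compounds 24hr, 37C/5% CO2; CellTiter-Fluor fluorescence.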

[7] = qHTS assay to identify small molecule antagonists of the sonic hedgehog signaling (Shh) pathway - cell viability counter screen (AID 1259367); further: nearly all actives have a fitted effect of over 55% in size
Procedure, shortened: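 NIH/3T3-derived Gli1-Luc reporter cells, 2,000/well, plated 4 hr before compound addition, then stimulated with conditioned medium for 24 hr at 37C. Viability measured in the same wells by CellTiter-Fluor fluorescence, reagent added at 23 hr for 1 hr.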

[8] = qHTS assay to identify small molecule agonists of the sonic hedgehog signaling (Shh) pathway (AID 1259368; calls by dose curve;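 further: NIH/3T3-derived 3T3Gli1-Luc cells carrying a stable Gli1-driven firefly luciferase reporter; series mostly up to about 92 µM; nearly all actives have a fitted effect of over 15% in size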)
Procedure, shortened: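 NIH/3T3-derived 3T3Gli1-Luc cells with stably integrated Gli1-driven firefly luciferase, 2,000 cells/well, compounds added after 4 hr. Incubated 24 hr at 37C, 5% CO2; luminescence read after 30 min with luciferase reagent at room temperature.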

[9] = qHTS assay to identify small molecule antagonists of the sonic hedgehog signaling (Shh) pathway (AID 1259369; calls by dose curve; further: nearly all actives have a fitted effect of over 45% in size)
Procedure, shortened: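 NIH/3T3-derived Gli1-Luc reporter cells plated 4 h, dosed with compound, then stimulated with conditioned medium for 24 h at 37 C. Firefly luciferase luminescence read after 30 min with detection reagent at room temperature.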

[10] = qHTS assay to identify small molecule agonists of the androgen receptor (AR) signaling pathway in the presence of an antagonist - cell viability counter screen (AID 1259379);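 further: MDA-kb2 human breast cancer cells carrying an MMTV luciferase reporter; series mostly up to about 92 µM; nearly all actives have a fitted effect of over 25% in size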
Procedure, shortened: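 MDA-kb2 cells (MMTV-luciferase, AR/GR), 3,000/well, 5 h attachment, then 3.0 µM nilutamide (final) and compounds at 15 concentrations. Viability by CellTiter-Fluor fluorescence after 16 h at 37 °C, 0% CO2, in the reporter wells.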

[11] = target: Androgen receptor (Homo sapiens) (UniProt P10275); assay: qHTS assay to identify small molecule agonists of the androgen receptor (AR) signaling pathway in the presence of an antagonist (AID 1259381; calls by dose curve; further: nearly all actives have a fitted effect of over 15% in size)
Procedure, shortened: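 MDA-kb2 cells carrying MMTV-luciferase (AR/GR responsive), 3,000 cells/well, co-treated with 3.0 uM nilutamide final. Compounds at 15 concentrations, 16 hr at 37C without CO2. Luciferase luminescence read after 30 min with ONE-Glo.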

[12] = target: Estrogen receptor (Homo sapiens) (UniProt P03372); assay: qHTS assay to identify small molecule agonists of the estrogen receptor alpha (ER-alpha) signaling pathway in the presence of an antagonist (AID 1259383; calls by dose curve; further: top concentration of the series differs between compounds; nearly all actives have a fitted effect of over 15% in size)
Procedure, shortened: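 VM7Luc4E2 cells express endogenous full-length ER-alpha with an ERE-luciferase reporter and were hormone-deprived for 5 days. Compounds at 15 concentrations were added with 10.0nM ICI-182,780 for 22hr at 37C. Luminescence was read with ONE-Glo.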

[13] = qHTS assay to identify small molecule agonists of the estrogen receptor alpha (ER-alpha) signaling pathway in the presence of an antagonist - cell viability counter screen (AID 1259386);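 further: series mostly up to about 92 µM; cells exposed to compounds for 22 h at 37 °C before the viability read; nearly all actives have a fitted effect of over 30% in size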
Procedure, shortened: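 Cell viability in VM7Luc4E2 cells (endogenous full-length ER-alpha) measured by CellTiter-Fluor fluorescence in the same wells as the luciferase screen. Cells pre-cultured 5 days in charcoal-stripped serum, then treated 22 h with compounds at 15 concentrations plus 10.0nM ICI-182,780.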

[14] = qHTS assay to identify small molecule agonists of the estrogen receptor beta (ER-beta) signaling pathway - cell viability counter screen (AID 1259380); further: nearly all actives have a fitted effect of over 30% in size
Procedure, shortened: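 ER-beta-UAS-bla HEK293T cells in medium with 2% charcoal-stripped FBS, pre-incubated 6 hr, then treated 16 hr at 37C. Cytotoxicity read in the same wells by CellTiter-Glo luminescence after 30 min at room temperature.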

[15] = qHTS assay to identify small molecule agonists or antagonists of the thyroid stimulating hormone receptor (TSHR) signaling pathway - wild type cell line counter screen (AID 1259384; calls by dose curve)
Procedure, shortened: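 Wild-type Hek293 cells, 800/well, 18 h at 37C, then compound with Ro20-1724 for 30 min RT. cAMP by HTRF (cAMP-d2/anti-cAMP cryptate), 1 h RT, fluorescence read. 15 concentrations, triplicates.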

[16] = target: Thyrotropin receptor (Homo sapiens) (UniProt P16473); assay: qHTS assay to identify small molecule antagonists of the thyroid stimulating hormone receptor (TSHR) signaling pathway (AID 1259385; calls by dose curve; further: nearly all actives have a fitted effect of over 20% in size)
Thyrotropin receptor (Homo sapiens), sequence (P16473 whole entry, looked up): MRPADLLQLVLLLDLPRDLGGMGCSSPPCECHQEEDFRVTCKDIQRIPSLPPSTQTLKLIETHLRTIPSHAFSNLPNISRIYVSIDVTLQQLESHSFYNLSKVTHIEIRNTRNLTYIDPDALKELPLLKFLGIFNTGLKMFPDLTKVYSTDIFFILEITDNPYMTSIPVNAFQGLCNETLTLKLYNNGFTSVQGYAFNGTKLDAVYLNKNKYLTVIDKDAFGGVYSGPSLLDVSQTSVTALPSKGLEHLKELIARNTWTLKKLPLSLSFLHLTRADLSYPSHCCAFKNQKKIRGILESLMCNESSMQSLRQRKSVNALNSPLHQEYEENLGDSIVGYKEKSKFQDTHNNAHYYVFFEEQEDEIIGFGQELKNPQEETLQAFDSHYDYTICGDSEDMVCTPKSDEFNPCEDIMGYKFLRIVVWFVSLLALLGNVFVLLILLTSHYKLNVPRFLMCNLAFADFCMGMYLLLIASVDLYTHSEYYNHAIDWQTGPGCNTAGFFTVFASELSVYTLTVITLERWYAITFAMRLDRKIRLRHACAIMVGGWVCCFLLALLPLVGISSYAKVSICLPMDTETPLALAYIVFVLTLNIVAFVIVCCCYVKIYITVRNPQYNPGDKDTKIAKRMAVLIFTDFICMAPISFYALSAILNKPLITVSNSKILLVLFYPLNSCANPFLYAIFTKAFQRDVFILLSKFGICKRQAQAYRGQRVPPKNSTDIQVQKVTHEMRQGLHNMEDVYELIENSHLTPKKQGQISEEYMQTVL
Procedure, shortened: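 TSHR-HEK293 cells (800/well) plated 18 h, then compounds with Ro20-1724 and TSH at 1.5 ng/mL final, 30 min at room temperature. cAMP quantified by HTRF (cAMP-d2/anti-cAMP-cryptate, 1 h); 15 concentrations in triplicate.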

[17] = qHTS assay to identify small molecule antagonists of the estrogen receptor beta (ER-beta) signaling pathway - cell viability counter screen (AID 1259382);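 further: HEK293T cells carrying ER-beta-UAS-bla reporter stimulated with estradiol; series mostly up to about 92 µM; nearly all actives have a fitted effect of over 55% in size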
Procedure, shortened: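 ER-beta-UAS-bla HEK293T cells in 2% charcoal-stripped FBS medium, treated with compound plus 1 nM 17-beta-estradiol for 16 h at 37C. Viability read by CellTiter-Glo luminescence after 30 min at room temperature in the same wells.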
On the % scale 0 is the no-effect control and ±100 the full control effect.

CCCCCCCCCCCCCCCCCO
inactive: viability change, negative = cytotoxic [1] -1.99% [at 19 µM] | activity, negative = inhibition [2] -1.74% [at 19 µM] | activity change, negative = inhibition [3] 0.173% [at 19 µM] | activity change, negative = inhibition [4] -0.454% [at 19 µM] | activity change, negative = cytotoxicity [5] 1.77% [at 19 µM] | viability change, negative = cytotoxic [6] -3.91% [at 19 µM] | viability change, negative = cytotoxic [7] 5.3% [at 19 µM] | activity change [8] -2.43% [at 18.9 µM, stronger effect = higher value] | activity change, negative = inhibition [9] -1.47% [at 19 µM] | activity change, negative = cytotoxicity [10] 1.97% [at 19 µM] | activation [11] -1.33% [at 19 µM] | activation [12] -1.67% [at 19 µM] | activity change, negative = cytotoxicity [13] 2.39% [at 19 µM]

COc1cc(C(C)C)c2c(c1)S(=O)(=O)N(COc1cc(=O)n3cccc(OCCN4CCCCC4)c3n1)C2=O
inactive: viability change, negative = cytotoxic [1] -2.69% [at 19 µM] | activity, negative = inhibition [2] -16.6% [at 19 µM] | activity change, negative = inhibition [3] -10.3% [at 19 µM] | activity change, negative = inhibition [4] -2.47% [at 19 µM] | activity change, negative = cytotoxicity [5] -0.608% [at 19 µM] | viability change, negative = cytotoxic [6] -0.671% [at 19 µM] | activity change [8] 1.72% [at 18.9 µM, stronger effect = higher value] | activity change, negative = cytotoxicity [10] 0.166% [at 19 µM] | activity change, negative = cytotoxicity [14] -6.94% [at 19 µM] | activation [11] -1.84% [at 19 µM] | activation [12] -2.57% [at 19 µM] | cAMP activity change [15] 5.85% [at 18.9 µM] | activity change, negative = inhibition [16] -0.822% [at 19 µM] | activity change, negative = cytotoxicity [13] 4.42% [at 19 µM]

Cn1cccc1
inactive: Potency [1] | Potency [2] | Potency [3] | Potency [4] | Potency [6] | Potency [7] | Potency [8] | Potency [9] | Potency [10] | Potency [14] | Potency [17] | outcome [15] | Potency [16] | Potency [13]

CCCC(C)CCC(C)=O (stereo unspecified)
inactive: Potency [1] | Potency [2] | Potency [3] | Potency [4] | Potency [6] | Potency [7] | Potency [8] | Potency [9] | Potency [10] | Potency [14] | Potency [11] | Potency [17] | Potency [12] | outcome [15] | Potency [16] | Potency [13]

CCc1cccc(CC)c1NC(=O)C(=O)O
inactive: Potency [1] | Potency [2] | Potency [3] | Potency [4] | Potency [5] | Potency [6] | Potency [7] | Potency [8] | Potency [9] | Potency [10] | Potency [11] | Potency [17] | outcome [15] | Potency [16]

CCCCN(C)C
inactive: Potency [1] | Potency [2] | Potency [3] | Potency [4] | Potency [5] | Potency [6] | Potency [7] | Potency [8] | Potency [9] | Potency [10] | Potency [14] | Potency [17] | outcome [15] | Potency [16] | Potency [13]

NC(=O)c1ccccc1N
inactive: Potency [1] | Potency [2] | Potency [3] | Potency [4] | Potency [5] | Potency [6] | Potency [7] | Potency [8] | Potency [9] | Potency [10] | Potency [14] | Potency [11] | Potency [12] | outcome [15] | Potency [16]
